Screening data (PubChem)
GSH bead fluor: GSH bead compound fluorescence profile | fluorescence (KMESF) at 10 µM | actives 0.25% (n = 190,000) | GSH beads flow cytometry, compound fluorescence 488/530 nm; active compounds read high; in the data active = fluorescence above about 89;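 note: glutathione beads carrying GST-tagged Bcl family fusion proteins plus one bare bead set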
Avidin bead fluor: compound fluoresces at 488/530 nm on avidin beads; compound fluorescence 488/530 nm, flow cytometry; active compounds read high; fluorescence (KMESF) at 10 µM; actives 0.38% (n = 220,000); AID 1775; in the data active = fluorescence above about 47
RGS8-Gao reg: modulates binding of RGS8 to human Galphao. P09471. actives 0.34% (n = 220,000). response (percent of control binding), % at 10 µM. multiplexed bead flow cytometry; actives lie on both sides; in the data active = response below about 60% or above about 140%; inactive = in between;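 note: Galphao activated as the GDP aluminium fluoride complex binding bead-coupled RGS8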
Target sequence (P09471 whole entry, looked up): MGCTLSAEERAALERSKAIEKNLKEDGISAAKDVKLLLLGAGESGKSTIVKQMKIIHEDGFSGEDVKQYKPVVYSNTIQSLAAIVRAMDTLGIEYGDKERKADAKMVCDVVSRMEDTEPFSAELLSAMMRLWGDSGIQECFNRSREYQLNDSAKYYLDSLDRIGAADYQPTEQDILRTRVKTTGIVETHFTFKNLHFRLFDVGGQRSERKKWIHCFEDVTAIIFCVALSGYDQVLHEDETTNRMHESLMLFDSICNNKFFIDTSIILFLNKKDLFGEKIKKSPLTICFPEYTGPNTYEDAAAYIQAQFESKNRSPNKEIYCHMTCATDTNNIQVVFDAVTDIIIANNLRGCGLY
RGS16-Gao HTS: modulates binding between human RGS16 and Galphao | binding response (% of control), % at 10 µM | bead-based flow cytometry RGS16-Galphao binding, fluorescence; actives lie on both sides | AID 1441 | actives 0.38% (n = 220,000) | O15492+P09471;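 note: Galphao activated by GDP with aluminum fluoride before binding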
Target sequence (O15492 whole entry, looked up): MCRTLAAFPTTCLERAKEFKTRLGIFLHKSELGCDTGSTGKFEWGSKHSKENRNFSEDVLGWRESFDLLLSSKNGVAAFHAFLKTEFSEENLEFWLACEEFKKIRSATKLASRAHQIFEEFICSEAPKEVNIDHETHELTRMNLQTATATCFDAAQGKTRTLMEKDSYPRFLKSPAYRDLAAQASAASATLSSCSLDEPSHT
Target sequence (P09471 whole entry, looked up): as the sequence (P09471 whole entry, looked up) above
RGS4-Gao reg: modulates binding of RGS4 to human Galphao | Multiplexed bead flow cytometry; actives lie on both sides | AID 1415 | P09471 | binding response (% of control), % at 10 µM | actives 0.33% (n = 220,000); in the data active = binding response below about 49% or above about 150%; inactive = in between;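 note: fluorescent Galphao activated with aluminum fluoride binding bead-coupled RGS4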
RGS7-Gao: regulators of human RGS7-Galphao interaction; actives 0.35% (n = 220,000); Multiplexed bead flow cytometry, RGS7-Galphao binding; actives lie on both sides; AID 1439; P09471; binding response (% of control), % at 10 µM; in the data active = binding response below about 49% or above about 150%; inconclusive = no clear call, values can overlap the other calls; inactive = in between;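 note: fluorescent Galphao held in activated GDP-AlF4 state binding bead-coupled RGS7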
RGS4-Gao HTS: regulators of human RGS4-Galphao interaction. shares compounds with RGS16-Gao HTS. RGS4–Galpha-o binding response, % at 10 µM. actives 99% (n = 1,600). multiplexed bead flow cytometry, RGS–Galpha-o binding;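 note: fluorescently labeled Galpha-o bound to GDP with aluminium fluoride binding biotinylated RGS beads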
Avidin counter: counter-screen: compounds disrupting biotin binding to avidin beads; shares compounds with RGS16-Gao HTS; streptavidin beads, fluorescein-biotin binding, flow cytometry; inhibition, % at 10 µM; 1,700 tested, under 10 active; AID 1783;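 active = inhibition above 50%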;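 note: median green fluorescence of gated singlet beads compared with DMSO control wells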
RGS8-Gao single: RGS8-Galphao interaction regulation, single point confirmation. shares compounds with RGS16-Gao HTS. actives 3% (n = 1,700). AID 1836. bead-based flow cytometry RGS8-Galphao binding, fluorescence; actives lie on both sides. binding response (% of control), % at 10 µM; in the data active = binding response below about 72% or above about 130%; inactive = in between;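 note: Galphao activated as GDP AlF4 complex before binding bead RGS8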
RGS7-Gao confirm: RGS7-Galphao interaction regulation, single point confirmation | shares compounds with RGS16-Gao HTS | bead-based flow cytometry RGS7-Galphao binding; actives lie on both sides | response (percent of control binding), % at 10 µM | actives 7.8% (n = 1,700) | AID 1837; in the data active = response below about 75% or above about 130%; inactive = in between;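 note: fluorescent Galphao activated with GDP and aluminum fluoride binding bead-coupled RGS7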
RGS16-Gao conf: RGS16-Galphao interaction regulation, single point confirmation; response (% of control binding), % at 10 µM; bead-based flow cytometry, RGS16-Galphao binding; actives lie on both sides; AID 1838; shares compounds with RGS16-Gao HTS; actives 4% (n = 1,700); in the data active = response below about 74% or above about 130%; inactive = in between;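 note: Galphao activated as the GDP aluminium fluoride complex binding bead-coupled RGS16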
RGS4-Gao single: confirmation of regulators of human RGS4-Galphao interaction | actives 4% (n = 1,700) | shares compounds with RGS16-Gao HTS | binding response (% of control), % at 10 µM | RGS4-Galphao binding, multiplexed bead flow cytometry; actives lie on both sides; in the data active = binding response below about 74% or above about 130%; inactive = in between
RGS19-Gao conf: confirmation of regulators of human RGS19-Galphao interaction; response (percent of control binding), % at 10 µM; bead-based flow cytometry RGS19-Galphao binding; actives lie on both sides; actives 5% (n = 1,700); shares compounds with RGS16-Gao HTS; AID 1841; in the data active = response below about 50% or above about 160%; inactive = in between
Large screens that a line does not name were inactive (follow-up assays come after a bar, where shown); [ ] = another dose, or the depositor's remark. Sampled rows, rich in hits. Any-hit rate of the full collection: about 1.2%. Unless noted, the rule behind the calls is not given here.

C=CCNC(=O)NC(=O)COC(=O)c1ccccc1Sc1ccc(C(F)(F)F)cc1[N+](=O)[O-]	RGS16-Gao HTS 184.1[activator] | RGS4-Gao HTS 106.1 | Avidin counter inactive | RGS8-Gao single inactive | RGS7-Gao confirm inactive | RGS16-Gao conf inactive | RGS4-Gao single inactive | RGS19-Gao conf inactive
COc1ccc(C2Oc3ccccc3N2C(C)=O)cc1 (stereo unspecified)	none
Cc1cccc(C(=O)Nc2ccc(C(=O)/C=C/c3cccnc3)cc2)c1	RGS4-Gao reg 196[activator], RGS7-Gao 186[activator] | Avidin counter inactive | RGS8-Gao single inactive | RGS7-Gao confirm inactive | RGS16-Gao conf inactive | RGS4-Gao single inactive | RGS19-Gao conf inactive
Cc1cc(=O)[nH]c(SCn2nnc3ccccc3c2=O)n1	RGS8-Gao reg 36, RGS4-Gao reg 36, RGS7-Gao 30 | Avidin counter inactive | RGS8-Gao single inactive | RGS7-Gao confirm inactive | RGS16-Gao conf inactive | RGS4-Gao single inactive | RGS19-Gao conf inactive
CCOc1ncccc1C(=O)OCc1nnc(-c2ccccc2)o1	none (no result: Avidin bead fluor, RGS8-Gao reg, RGS16-Gao HTS, RGS4-Gao reg, RGS7-Gao) | Avidin counter inactive | RGS8-Gao single inactive | RGS7-Gao confirm inactive | RGS16-Gao conf inactive | RGS4-Gao single inactive | RGS19-Gao conf inactive
CCOC(=O)N1CCC(NC(=O)c2ccc(N3CCC4(CC3)OCCO4)c([N+](=O)[O-])c2)CC1	none
CN1CCN(CCCNC(=O)c2ccc3c(c2)N(Cc2ccccc2)CCS3)CC1	RGS8-Gao reg 145.2[activator] | RGS4-Gao HTS 142.1 | Avidin counter inactive | RGS8-Gao single inactive | RGS7-Gao confirm inactive | RGS16-Gao conf inactive | RGS4-Gao single inactive | RGS19-Gao conf inactive
Cc1ccc(C2NCCS2)cc1 (stereo unspecified)	none
COc1ccc(OC)c(NC(=O)Nc2nnc(N3CCC(C)CC3)s2)c1	RGS8-Gao reg 58.4, RGS4-Gao reg 40.1, RGS7-Gao 42.7 | Avidin counter inactive | RGS8-Gao single inactive | RGS7-Gao confirm inactive | RGS16-Gao conf inactive | RGS4-Gao single inactive | RGS19-Gao conf inactive
COc1ccc(NC(=O)CSc2ccc3c4c(cccc24)C(=O)c2ccccc2-3)cc1	Avidin bead fluor 49
COc1cccc(CNC(=O)C2CCN(S(=O)(=O)c3ccc4c(c3)CCC(=O)N4)CC2)c1	RGS8-Gao reg 141.1[activator] | RGS4-Gao HTS 109.7 | Avidin counter inactive | RGS8-Gao single inactive | RGS7-Gao confirm inactive | RGS16-Gao conf inactive | RGS4-Gao single inactive | RGS19-Gao conf inactive
Cn1c2c(c(=O)n(C)c1=O)CN(Cc1ccc3c(c1)OCO3)CN2	RGS16-Gao HTS 222.3[activator] | RGS4-Gao HTS 104.0 | Avidin counter inactive | RGS8-Gao single inactive | RGS7-Gao confirm inactive | RGS16-Gao conf inactive | RGS4-Gao single inactive | RGS19-Gao conf inactive
COc1ccccc1NC(=O)Cn1nnc(-c2ccccc2NC(=O)c2ccco2)n1	none (no result: Avidin bead fluor, RGS8-Gao reg, RGS16-Gao HTS, RGS4-Gao reg, RGS7-Gao) | Avidin counter inactive | RGS8-Gao single inactive | RGS7-Gao confirm inactive | RGS16-Gao conf inactive | RGS4-Gao single inactive | RGS19-Gao conf inactive
CCn1c2ccccc2c2cc(NC(=O)CSc3nnnn3-c3ccccc3)ccc21	none (no result: Avidin bead fluor, RGS8-Gao reg, RGS16-Gao HTS, RGS4-Gao reg, RGS7-Gao) | Avidin counter inactive | RGS8-Gao single inactive | RGS7-Gao confirm inactive | RGS16-Gao conf inactive | RGS4-Gao single inactive | RGS19-Gao conf inactive
COc1ccc(Br)cc1CNCCSc1nnnn1C	GSH bead fluor 253
Cc1cc(C)cc(N(C(=O)Cc2cccs2)C(C(=O)NC2CCCC2)c2ccc(C)o2)c1 (stereo unspecified)	none (no result: Avidin bead fluor, RGS8-Gao reg, RGS16-Gao HTS, RGS4-Gao reg, RGS7-Gao) | Avidin counter inactive | RGS8-Gao single inactive | RGS7-Gao confirm inactive | RGS16-Gao conf inactive | RGS4-Gao single inactive | RGS19-Gao conf inactive
O=S(=O)(c1ccc(F)cc1)N1CCC(N2CCCC2)CC1	Avidin bead fluor 88, RGS7-Gao 162.9[activator] | RGS4-Gao HTS 107.3
Cc1cc(C)n(-c2nc3ccccc3c(=O)n2OCC(=O)N(C)C)n1	none
CCC1CCC2(CC1)NC(CO)(CO)CO2 (stereo unspecified)	RGS8-Gao reg 145[activator] | RGS4-Gao HTS 115 | Avidin counter inactive | RGS8-Gao single inactive | RGS7-Gao confirm inactive | RGS16-Gao conf inactive | RGS4-Gao single inactive | RGS19-Gao conf inactive
O=C(NCc1ccco1)c1ccc(-c2csnn2)cc1	RGS7-Gao inconclusive (no result: GSH bead fluor)
CCOc1ccc2c(c1)n(CO)c(=S)n2CO	Avidin bead fluor 104, RGS7-Gao 176.5[activator] | RGS4-Gao HTS 112.3 | Avidin counter inactive | RGS8-Gao single inactive | RGS7-Gao confirm inactive | RGS16-Gao conf inactive | RGS4-Gao single inactive | RGS19-Gao conf inactive
Cc1cc(=S)cc(C)n1CCO	RGS8-Gao reg 53.4 | RGS4-Gao HTS 100.0 | Avidin counter inactive | RGS8-Gao single inactive | RGS7-Gao confirm inactive | RGS16-Gao conf inactive | RGS4-Gao single inactive | RGS19-Gao conf inactive
Cc1[nH]n(-c2ccccc2)c(=S)c1C=Nc1ccc([N+](=O)[O-])cc1	RGS16-Gao HTS 9.8 | RGS4-Gao HTS 86
CCS(=O)(=O)c1cc([N+](=O)[O-])c(Sc2ccccc2NC(C)=O)s1	RGS8-Gao reg 21, RGS16-Gao HTS 9.3, RGS4-Gao reg 17, RGS7-Gao inconclusive (no result: GSH bead fluor) | Avidin counter inactive | RGS8-Gao single 63 | RGS7-Gao confirm inactive | RGS16-Gao conf 58 | RGS4-Gao single inactive | RGS19-Gao conf 10
COC(=O)c1c(NC(=O)COC(=O)CCS(=O)(=O)c2ccc(C)cc2)sc(C)c1C	RGS16-Gao HTS 255[activator] | RGS4-Gao HTS 92 | Avidin counter inactive | RGS8-Gao single inactive | RGS7-Gao confirm 139[activator] | RGS16-Gao conf inactive | RGS4-Gao single inactive | RGS19-Gao conf 160[activator]
CN(C)CCOC(=O)CCCCCCCCC(=O)OCCN(C)C	RGS7-Gao inconclusive (no result: GSH bead fluor)
